This is an account of results in PubChem BioAssay AID1724 (National Center for Advancing Translational Sciences (NCATS), 2009).

This test can be described thus: Confirmation Concentration-Response Assay for Inhibitors of the ERK Signaling Pathway using a Homogeneous Screening Assay. The method in brief:
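Vasopressin-V1b-expressing HEK293 cells, seeded overnight in 1% FBS, pretreated 30 min at 37C with compounds, then stimulated 5 min with 25 nM vasopressin. Phospho-ERK read by AlphaScreen after lysis and 5 hr beads; AC50 from Hill fit, normalized to DMSO and vasopressin.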

Results filed as inconclusive are left out. Calls of active or inactive are those of the source. Calls follow the shape of the dose curve; as a rule, active = well fitted inhibition curve with a large enough effect; inconclusive = small, poorly fitted or top-dose-only effect, or effect the other way; inactive = no such curve, though single readings can be large or run the other way.

Turning to `CC(/C=C/c1ccccc1)=N\Nc1ccccc1[N+](=O)[O-]`, the Potency result is “inactive”.
On to `O=C(Nc1ccc(-c2cn3ccsc3n2)cc1)c1ccc(F)c(S(=O)(=O)N2CCOCC2)c1`, for which the Potency was 12.6 µM (active).
To `Cc1ccc(Nc2ncnc3sc(C)c(C)c23)cc1` belongs “inactive”; to `Cc1sc2ncnc(Nc3ccccc3)c2c1C`, “inactive”.
Take `COc1cc2ncnc(Nc3cccc(Cl)c3)c2cc1OC`: the Potency entry is “inactive”.
To `O=C1c2ccccc2C(=O)c2c1cccc2N1CCCC1` belongs 17.8 µM (active); to `O=S(=O)(c1ccccc1)N1CCN(c2cc(-c3ccccc3)nc3ncnn23)CC1`, 31.6 µM (active).
With `COc1cc(C(=O)Nc2nc(-c3cccs3)cs2)cc(OC)c1OC`, the Potency was 12.6 µM (active).
To `CN(C)CCCn1cc(C2=C(c3c[nH]c4ccccc34)C(=O)NC2=O)c2ccccc21` belongs 1.26 µM (active).
